From PubChem
Sampled rows, rich in hits. Any-hit rate of the full collection: about 11%.
IMPase Li inh = qHTS Assay for Identifying the Cell-Membrane Permeable IMPase Inhibitors: Potentiation with Lithium | CHO-M1 cells, IP1 TR-FRET (IP-One), carbachol + lithium | AID 1457, 2008 | 0.35% of 210,000 active | Potency, µM (highest dose often 59.4 µM), actives largely listed as inhibitors; active = well fitted curve in the direction sought with a large enough effect; inconclusive = small, poorly fitted or top-dose-only effect, or another doubt; inactive = no such curve, though single readings can be large; an effect the other way counts as inactive or inconclusive;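 note: IP1 builds up when IMPase is blocked and the TR-FRET signal falls; nearly all actives have a fitted effect of over 50% in size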
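Test compounds were applied to CHO-M1 cells previously cultured for 16–30 h at 2000 per well. A small lithium amount accompanied them; after 30 min at 37C, IP1 was quantified by TR-FRET.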
12-hLO inh = qHTS Assay for Inhibitors of 12-hLO (12-human lipoxygenase); Polyunsaturated fatty acid lipoxygenase ALOX12 (Homo sapiens), P18054; purified 12-hLO, xylenol orange hydroperoxide absorbance; Potency, µM (series often up to 57.1 µM), usual class: inhibitors; 0.12% of 150,000 active; AID 1452, 2008; active = well fitted curve in the direction sought with a large enough effect; inconclusive = small, poorly fitted or top-dose-only effect, or another doubt; inactive = no such curve, though single readings can be large; an effect the other way counts as inactive or inconclusive; note: nearly all actives have a fitted effect of over 55% in size
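Xylenol orange chromogenic assay: hydroperoxide from 12hLO oxidises Fe(II), giving red-shifted Fe(III)-XO absorbance. Conditions: 150 nM enzyme, 40 uM arachidonic acid, 25 mM Hepes pH 7.0, 0.01% Triton X-100, 30 min, room temperature.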
HPGD inh = qHTS Assay for Inhibitors of HPGD (15-Hydroxyprostaglandin Dehydrogenase); 4.3% of 150,000 active; purified HPGD, NADH fluorescence kinetic, PGE2 substrate; Potency, µM, actives largely listed as inhibitors; 15-hydroxyprostaglandin dehydrogenase [NAD(+)] (Homo sapiens), P15428
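20 nM HPGD preincubated 15 min at room temperature with compound in 50 mM Tris-HCl pH 8, 0.01% Tween 20. Started with 1 mM NAD+ and 30 uM prostaglandin E2; NADH fluorescence (360/450 nm) read 5 times over 30-s intervals, last minus first.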
PNC inhibitor = High Content Assay for Compounds that inhibit the Assembly of the Perinucleolar Compartment; 3.1% of 140,000 active; PC3M PTB-GFP, PNC prevalence imaging, 16 h; hits give low values; activity change (PNC), negative = inhibition, % at 10 µM;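 active = readout at or below -70, meaning at least 70% loss of cells showing the perinucleolar compartment, a nuclear body marking cancer cells; inconclusive = readout between -30 and a set limit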
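PC3M cells stably expressing PTB-GFP, 750–1000 cells/well, treated 16 h at 37 °C with compound (23 nl of library stock), in duplicate. After paraformaldehyde fixation and Hoechst stain, imaged at 20x; PNC prevalence scored by image analysis.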
ALDH1A1 inh = qHTS Assay for Inhibitors of Aldehyde Dehydrogenase 1 (ALDH1A1); Purified ALDH1A1, NADH fluorescence, propionaldehyde substrate; Potency, µM (top dose mostly 75.3 µM), most hits filed as inhibitors; 7.3% of 220,000 active; AID 1030, 2008
Target sequence (P00352 whole entry, looked up): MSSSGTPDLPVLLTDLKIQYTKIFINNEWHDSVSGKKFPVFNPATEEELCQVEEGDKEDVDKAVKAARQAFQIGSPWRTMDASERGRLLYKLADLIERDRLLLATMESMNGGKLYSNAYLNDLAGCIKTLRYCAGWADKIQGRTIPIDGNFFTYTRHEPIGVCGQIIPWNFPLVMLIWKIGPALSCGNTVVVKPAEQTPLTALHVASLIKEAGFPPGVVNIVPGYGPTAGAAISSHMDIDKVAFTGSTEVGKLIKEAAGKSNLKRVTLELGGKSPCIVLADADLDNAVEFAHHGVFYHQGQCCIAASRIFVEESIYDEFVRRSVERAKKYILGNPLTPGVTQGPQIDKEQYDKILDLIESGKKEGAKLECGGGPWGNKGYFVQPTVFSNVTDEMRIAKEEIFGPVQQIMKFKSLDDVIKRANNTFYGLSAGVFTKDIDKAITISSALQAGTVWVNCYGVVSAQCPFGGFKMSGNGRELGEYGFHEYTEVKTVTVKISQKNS
IMPase inh = qHTS Assay for Identifying the Cell-Membrane Permeable IMPase Inhibitors; inhibition (IP1 accumulation), % at 46.1 µM; 120,000 tested, under 10 active; AID 901, 2007; Inositol monophosphatase 1 (Rattus norvegicus), P97697; CHO-M1 cells, IP1 accumulation, HTRF TR-FRET ratio; active = well fitted curve in the direction sought with a large enough effect in the signal ratio, not every such curve was filed as active; inconclusive = small, poorly fitted or top-dose-only effect, or a change in a side signal; inactive = no such curve, though single readings can be large or run the other way; the % refers to the signal ratio;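 note: cells stimulated with carbachol in lithium chloride buffer; higher means more IMPase inhibition seen as more IP1 and lower FRET ratio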
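Cellular IMPase inhibition is scored as a rise in cytosolic IP1, detected by competitive TR-FRET between d2-labelled IP1 and a europium anti-IP1 antibody. M1-expressing CHO cells were stimulated with carbachol for 30 min at 37C, with lithium (50 mM LiCl) present in the buffer.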
Of the large screens only hits and unclear results are named; the others gave an inactive call. Unless noted, calls come from the whole dose curve; as a rule, active = well fitted inhibition curve with a large enough effect (not every such curve was filed as active); inconclusive = small, poorly fitted or top-dose-only effect, or another doubt; inactive = no such curve, though single readings can be large or run the other way.

CCCCCCC#CC1C=CC(OC(C)=O)C(COC(C)=O)O1 (centres undefined)	ALDH1A1 inh 3.2µM (no result: IMPase Li inh, 12-hLO inh, HPGD inh, PNC inhibitor, IMPase inh)
Fc1ccccc1OCCSc1nnnn1-c1ccccc1	HPGD inh 16µM, PNC inhibitor inconclusive, ALDH1A1 inh 1.9µM
O=C(C1CCC(CNS(=O)(=O)c2cccc3nsnc23)CC1)N1CC=C(c2ccccc2)CC1 (centres undefined)	HPGD inh 16µM, ALDH1A1 inh 18µM
Cc1ccc(-n2c(N)c(C(=O)NCc3cccnc3)sc2=S)cc1	HPGD inh 25µM, ALDH1A1 inh inconclusive
COc1cccc(Cn2c(=O)c(CCc3ccccc3)nc3cnc(N4CCN(C)CC4)nc32)c1	ALDH1A1 inh inconclusive (no result: 12-hLO inh, HPGD inh, PNC inhibitor, IMPase inh)
Cc1onc(-c2ccccc2Cl)c1C(=O)N1CCN(C/C=C/c2ccccc2)CC1	ALDH1A1 inh inconclusive
CCOc1ccccc1N(CC(=O)N1CCCCCC1)S(C)(=O)=O	none
Cc1ccc(N2C(=O)N(CC(=O)N3CCCc4ccccc43)C(=O)C2C)cc1 (centres undefined)	none
Cc1cnc(CNc2ncnc3ccc(-c4cccc(C#N)c4)cc23)cn1	none (no result: PNC inhibitor, IMPase inh)
Cc1cc(N2CCN(c3ccccc3)CC2)nc(-c2ccccc2)n1	PNC inhibitor inconclusive
C#CCN1C(=O)C(O)(CC(=O)/C=C/C=C/c2ccccc2)c2ccccc21 (centres undefined)	ALDH1A1 inh 6.3µM (no result: 12-hLO inh, HPGD inh, PNC inhibitor, IMPase inh)
Cc1cccc2cc(C(c3nnnn3C3CCCC3)N3CCOCC3)c(=O)[nH]c12 (centres undefined)	ALDH1A1 inh inconclusive, IMPase inh inconclusive
O=S(=O)(N/N=C1/CC(c2ccccc2)Oc2ccccc21)c1ccc(Br)cc1 (centres undefined)	PNC inhibitor inconclusive, ALDH1A1 inh 22µM
COC(=O)[C@H]1C[C@H]2CC[C@H](O)C[C@H]2N1Cc1c(F)cccc1Cl	none (no result: PNC inhibitor, IMPase inh)
CCCCCCCCc1nc(=S)[nH][nH]1	HPGD inh 15.8µM, ALDH1A1 inh 12.6µM
C[C@@]1(C(NC(=O)c2ccccc2)c2ccc(-c3ccccc3)cc2)C[C@H]1C1CCCCC1 (some centres undefined)	none (no result: PNC inhibitor, IMPase inh)
O=C(CN(c1ccccc1)S(=O)(=O)c1ccccc1[N+](=O)[O-])NN=C1CCCCCCC1	none
O=C(COc1cccc(NC(=O)c2ccccc2)c1)c1ccc(F)cc1	PNC inhibitor inconclusive (no result: IMPase inh)
COc1ccc(CC(=O)c2c(O)cc(O)cc2O)cc1OC	HPGD inh 32µM
CCC(=O)Nc1cccc2ccccc12	none (no result: 12-hLO inh, HPGD inh, PNC inhibitor, IMPase inh)
O=C(CN1CCCC1)Nc1nnc(-c2cccs2)s1	HPGD inh inconclusive, PNC inhibitor inconclusive (no result: IMPase inh)
CCCOc1cccc(C2/C(=C(/O)c3ccc(OC)cc3)C(=O)C(=O)N2CCN(C)C)c1 (centres undefined)	IMPase Li inh inconclusive, ALDH1A1 inh 16µM
Cc1c(C(=O)OCC2CCCO2)[nH]c2c1C(=O)CC(c1ccco1)C2 (centres undefined)	HPGD inh inconclusive, ALDH1A1 inh 7.1µM
O=C1c2ccccc2C(=O)N1CCC(c1ccc(F)cc1)c1ccco1 (centres undefined)	ALDH1A1 inh 10µM
CCOC(=O)c1nc(-c2ccccc2)oc1N1CCOCC1	ALDH1A1 inh inconclusive (no result: 12-hLO inh, HPGD inh, PNC inhibitor, IMPase inh)
Cc1ccccc1Cn1cnc2c(cnn2C(C)(C)C)c1=O	none
Cc1cccc(CNc2ncncc2-c2ccc(C(=O)N(C)C)cc2)c1	ALDH1A1 inh inconclusive (no result: 12-hLO inh, HPGD inh, PNC inhibitor, IMPase inh)
CCCCc1ccc(/C=C2\C(=O)c3ccccc3C(O)=C2C(=O)OCC)cc1	HPGD inh 8.9µM, ALDH1A1 inh inconclusive
CCN(CC)S(=O)(=O)N1CCC(C(=O)NC2CCCc3ccccc32)CC1 (centres undefined)	ALDH1A1 inh inconclusive
O=C(CSC1=NCCN1)Nc1ccccc1	none (no result: PNC inhibitor, IMPase inh)
O=C(NNC(=S)Nc1cccc2ccccc12)c1cccc(Br)c1	12-hLO inh inconclusive, PNC inhibitor inconclusive, ALDH1A1 inh 4.47µM
